Measurements from PubChem BioAssay AID485344 (National Center for Advancing Translational Sciences (NCATS), 2010).
The whole screen tested about 340,000 compounds, of which about 6,900 (2%) were called active. What follows is part of a selection rich in actives, with near analogues and random picks from the rest. A number with no mark means an inactive call. Cut-off read from the data, not from the text of the source: active = inhibition above about 30%; inactive = below that, where a call was filed.

Target: D(2) dopamine receptor (Homo sapiens) (UniProt P14416)
Sequence (P14416 whole entry, looked up): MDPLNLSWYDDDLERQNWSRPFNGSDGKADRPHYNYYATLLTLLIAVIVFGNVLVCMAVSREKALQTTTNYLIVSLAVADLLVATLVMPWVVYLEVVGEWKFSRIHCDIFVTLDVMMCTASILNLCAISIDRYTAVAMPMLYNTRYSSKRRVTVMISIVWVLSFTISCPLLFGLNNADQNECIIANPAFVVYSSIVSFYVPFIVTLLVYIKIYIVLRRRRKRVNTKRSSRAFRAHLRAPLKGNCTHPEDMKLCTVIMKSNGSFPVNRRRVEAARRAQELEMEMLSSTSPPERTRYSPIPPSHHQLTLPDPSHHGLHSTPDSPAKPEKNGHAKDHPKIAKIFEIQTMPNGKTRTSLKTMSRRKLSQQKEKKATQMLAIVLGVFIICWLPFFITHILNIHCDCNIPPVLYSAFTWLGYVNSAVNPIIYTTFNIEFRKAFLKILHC
Assay: HTS Assay for Allosteric Antagonists of the Human D2 Dopamine Receptor: Primary Screen for Antagonists; note: 0% is about no effect
Conditions: HEK293 TREx D2 cells, calcium flux, dopamine EC80; at 10 µM; stronger effect = higher value
Outline: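 Tetracycline-induced HEK293 T-REx cells expressing D2 force-coupled to calcium signalling were dye-loaded, exposed to compound for 180 s, then challenged with an EC80 of dopamine; calcium flux was followed kinetically for a further 180 s.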

| Compound | inhibition |
| --- | --- |
| Fc1ccc(CNCc2ccc(Br)cc2)cc1 | 48.7% (active) |
| O=C(Nc1ccc2c(c1)OCO2)C1CC1(Cl)Cl (stereo not given) | 4.68% |
| O=C(Nc1ccon1)c1cccc(Cl)c1 | 18.9% |
| Cc1c(CN2CCCC(C(=O)c3cccc(Cl)c3)C2)c(=O)n(-c2ccccc2)n1C (stereo not given) | -0.0762% |
| Cc1ccc(CN2CC(C(=O)N3CCN(S(=O)(=O)c4ccccc4)CC3)CC2=O)cc1 (stereo not given) | -4.27% |
| CC(C)CN(CC(C)C)C(=O)CN1c2cccc3cccc(c23)S1(=O)=O | -10.2% |
| O=C(C1CC(=O)N(c2ccc(Br)cc2)C1)N1CCCC1 (stereo not given) | -3.05% |
| Cc1cccc(OCC(=O)Nc2ccc(C(=O)O)cc2NC(=O)COc2cccc(C)c2)c1 | -10.4% |
| O=C(OCC(=O)N1CCCC1)c1ccc(Cl)nc1 | -5.57% |
| CCCN(C(=O)c1nc2nccc(C)n2n1)c1c(N)n(Cc2ccccc2)c(=O)[nH]c1=O | 13.1% |
| O=C(CN1CCN(S(=O)(=O)c2ccc(Cl)s2)CC1)N1CCCCC1 | -11.9% |
| CS(=O)(=O)c1ccc2nc(NC(=O)C3CCCCC3)sc2c1 | 30.6% (active) |
| Cc1ccc(NC(=O)C(C)OC(=O)Cc2c[nH]c3ccccc23)cc1S(=O)(=O)N1CCOCC1 (stereo not given) | -4.91% |
| CC1CC(C)CN(C/C=C/c2ccccc2[N+](=O)[O-])C1 (stereo not given) | 7.28% |
| COc1ccccc1N1CCN(CCCCOc2ccc(F)cc2)CC1 | 1.05% |
| OC(COc1ccc2c(c1)CCC2)CN1CCN(c2cccc(Cl)c2)CC1 (stereo not given) | 39.2% (active) |
| CCOC(=O)c1sc2nc(CSc3ccccc3)[nH]c(=O)c2c1C | 20.4% |
| O=C(COc1ccc([N+](=O)[O-])cc1)Nc1ccc(N2CCCC2)cc1 | -10.9% |
| CCC(C)N(C(=O)Cn1nc(C)c([N+](=O)[O-])c1C)C1CCS(=O)(=O)C1 (stereo not given) | 15.9% |
| Cc1cccc(NC(=O)N2CCCCCC2)c1C | 9.43% |
| CC(OC(=O)c1ccccc1NCCO)C(=O)Nc1ccnn1C(C)C (stereo not given) | -18.3% |
| CCCCCN(C(=O)CCC(=O)OCCOc1ccc(OC)cc1)c1c(N)n(CCCC)c(=O)[nH]c1=O | -2.34% |
| O=C(Cn1c(N2CCN(C/C=C/c3ccccc3)CC2)nc2ccccc21)c1ccccc1 | 47.6% (active) |

| Compound | inhibition |
| --- | --- |
| COc1ccc([N+](=O)[O-])cc1N(CC(O)Cn1nnc2ccccc21)S(=O)(=O)c1ccc(C)cc1 (stereo not given) | 12.1% |
| COc1ccc(CN2CCC(c3nc4ccc(Cl)cc4[nH]3)CC2)cc1 | 59.7% (active) |
| O=C(C1Cc2ccccc2CN1C(=O)c1ccco1)N1CCN(c2ccccc2)CC1 (stereo not given) | -4.55% |
| COc1ccc(NC(=O)CN(C)C(=O)c2cccc(S(=O)(=O)N3CCN(c4ccccc4)CC3)c2)cc1 | -9.07% |
| O=C(NCCC1CCCCN1S(=O)(=O)c1ccc(Cl)cc1)C(=O)NCc1ccco1 (stereo not given) | -13.3% |
| C/C(=N/Nc1nc(-c2ccccc2)c(CC(=O)O)s1)c1ccccc1 | -8.33% |
| COc1ccc2cc1Oc1ccc(cc1)C[C@H]1c3cc(c(OC)cc3CCN1C)Oc1c(O)c(OC)cc3c1[C@H](C2)N(C)CC3 | -8.18% |
| Brc1ccccc1CN1CCC(Cc2ccccc2)CC1 | 17.7% |
| Cc1cccc(C(=O)OC(C)CN2CCCC2)c1 (stereo not given) | -14% |
| CCCn1nc(C(=O)OCc2nc(N)nc(Nc3ccccc3C)n2)c2ccccc2c1=O | 6.08% |
| N#Cc1ccccc1S(=O)(=O)N1CCN(Cc2c(O)ccc3ccccc23)CC1 | -16.7% |
| COCc1c(C(=O)OCC(=O)Nc2ccc(OC(F)F)cc2)oc2ccccc12 | -10.8% |
| O=C(N[C@@H](Cc1ccccc1)C(=O)OCc1ccccc1)c1nc[nH]c1C(=O)N[C@@H](Cc1ccccc1)C(=O)OCc1ccccc1 | 13.9% |
| CCCC(C)C(=O)OCC(=O)Nc1c(Br)cc(C)cc1Br (stereo not given) | 39.9% (active) |
| O=C(c1cc2sccc2n1Cc1ccc(F)cc1)N1CCc2ccccc21 | -20.3% |
| Cc1ccc(-c2c[n+](CC(=O)Nc3ccccc3)c3n2CCC3)cc1 | 7.8% |
| Cc1ccc(S(=O)(=O)N2CCN(C(=O)COC(=O)c3c(C)cc(C)cc3C)CC2)c(C)c1 | -0.571% |
| O=C(CN1CCN(c2ccccc2O)CC1)NC(=O)NCc1ccccc1 | -6.15% |
| Cc1ccc(OCCNC(=O)CCNS(=O)(=O)c2ccc(Br)cc2)cc1 | 23.7% |
| C=CCc1ccc(OCC(O)CN2CCN(Cc3ccccc3)CC2)c(OC)c1 (stereo not given) | 0.147% |
| COc1ccc(CCC(C)N2CCc3ccccc3C2)cc1 (stereo not given) | 55% (active) |
| CN1C(C(=O)NCC2CC2)CC2Cn3c(nc4ccccc43)C21 (stereo not given) | 6.56% |
